What was measured:
Details in all cases: concentration: 1 μM, replicates: in singlicate; n = 1
EIF2AK1 = tested on: EIF2AK1
EPHA1 = tested on: EPHA1
EPHA2 = tested on: EPHA2
EPHA3 = tested on: EPHA3
EPHA4 = tested on: EPHA4
EPHA5 = tested on: EPHA5
EPHA6 = tested on: EPHA6
EPHA7 = tested on: EPHA7
EPHA8 = tested on: EPHA8
EPHB1 = tested on: EPHB1
EPHB2 = tested on: EPHB2
EPHB3 = tested on: EPHB3
EPHB4 = tested on: EPHB4
EPHB6 = tested on: EPHB6
ERBB2 = tested on: ERBB2
ERBB3 = tested on: ERBB3
ERBB4 = tested on: ERBB4
ERK1 = tested on: T1, ERK1
T1 construct: gene MAPK3

ERK2 = tested on: T2, ERK2
T2 construct: gene MAPK1

ERK3 = tested on: T3, ERK3
T3 construct: gene MAPK6
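Note: KINOMEscan kinase panel screen.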

Row | SMILES | %Inh (EIF2AK1) | %Inh (EPHA1) | %Inh (EPHA2) | %Inh (EPHA3) | %Inh (EPHA4) | %Inh (EPHA5) | %Inh (EPHA6) | %Inh (EPHA7) | %Inh (EPHA8) | %Inh (EPHB1) | %Inh (EPHB2) | %Inh (EPHB3) | %Inh (EPHB4) | %Inh (EPHB6) | %Inh (ERBB2) | %Inh (ERBB3) | %Inh (ERBB4) | %Inh (ERK1) | %Inh (ERK2) | %Inh (ERK3)
1 | COC(=O)c1cccc(NC(=O)NCCNc2ccnc(Nc3ccc(F)cc3)n2)c1 [GSK1379883] | 0% | 5% | 32% | 0% | 7% | 0% | 20% | 3% | 9% | 4% | 0% | 21% | 6% | 4% | 14% | 15% | 28% | 0% | 11% | 0%
2 | Cl.c1ccc(Cn2ncc3cc(Nc4ncnc5ccccc45)ccc32)cc1 [GW273749] | 0% | 28% | 0% | 0% | 4% | 0% | 0% | 7% | 17% | 0% | 0% | 0% | 10% | 31% | 100% | 68% | 96.2% | 0% | 0% | 57%
3 | CC(C)(C)OC(=O)NC1CCCN(c2cc(-c3ccc4c(N)n[nH]c4c3)nc(N)n2)C1 (centres unmarked) [GSK2286096] | 4% | 8% | 11% | 0% | 14% | 0% | 9% | 0% | 6% | 10% | 90.5% | 14% | 9% | 0% | 0% | 0% | 33% | 0% | 0% | 0%
4 | COC(=O)c1c(-c2ccccc2)c2cc(Cl)ccc2c(=O)n1Cc1ccc(S(C)(=O)=O)cc1 | 10% | 0% | 8% | 6% | 20% | 4% | 34% | 1% | 7% | 6% | 18% | 24% | 0% | 0% | 0% | 0% | 29% | 0% | 3% | 0%
5 | Nc1nc(-c2ccc3c(N)n[nH]c3c2)cc(N2CCC[C@@H](C(=O)Nc3ccccc3)C2)n1.O=C(O)C(F)(F)F.O=C(O)C(F)(F)F [GSK2288359] | 1% | 17% | 0% | 0% | 4% | 0% | 0% | 3% | 3% | 21% | 0% | 5% | 1% | 29% | 0% | 0% | 2% | 100% | 0% | 18%
6 | Nc1nc(-c2ccccn2)c(-c2ccnc3ccccc23)s1 [GW548057] | 0% | 6% | 0% | 15% | 0% | 0% | 6% | 13% | 20% | 5% | 14% | 14% | 0% | 27% | 53% | 31% | 11% | 0% | 0% | 10%
7 | Clc1cc(Nc2ncnc3cc[nH]c23)ccc1OCc1ccccn1 | 3% | 11% | 12% | 0% | 24% | 14% | 27% | 1% | 0% | 1% | 15% | 21% | 25% | 35% | 100% | 24% | 73% | 0% | 18% | 0%
8 | O=C(Nc1ccccc1)Nc1ccc(Oc2ccc3nccn3n2)cc1 | 0% | 31% | 25% | 0% | 0% | 0% | 0% | 3% | 23% | 13% | 0% | 7% | 7% | 0% | 24% | 0% | 0% | 0% | 0% | 0%
9 | Clc1cccc(-c2nc(Nc3ccncc3)c3ccccc3n2)c1 [GW873004] | 0% | 100% | 38% | 0% | 5% | 0% | 0% | 15% | 18% | 19% | 2% | 0% | 45% | 0% | 38% | 46% | 0% | 1% | 12% | 0%
10 | O=c1cc(N2CCOCC2)nc2n(Cc3cccc(Cl)c3)ccn12 [GSK2296823] | 7% | 17% | 14% | 82% | 20% | 0% | 19% | 7% | 17% | 8% | 0% | 15% | 9% | 56% | 0% | 0% | 100% | 0% | 0% | 0%

Reference: article PMC5540273 (PLoS ONE, 2017)
